Records with an inconclusive call do not appear. Entries that show only a call come without a potency. Active and inactive are the calls of the source. Unless noted, calls come from the whole dose curve.
Tests used:
[1] = qHTS for Inhibitors of the Functional Ribonucleoprotein Complex (vRNP) of Lassa (LASV) Arenavirus: LASV Primary Screen - GLuc reporter signal (AID 1347082; calls by dose curve; tested in HEK293 reporter line; note: nearly all actives have a fitted effect of over 60% in size; note: potency is the fitted concentration of half-maximal effect)
[2] = qHTS for Inhibitors of the Functional Ribonucleoprotein Complex (vRNP) of Lassa (LASV) Arenavirus: Viability assay - alamar blue signal for LASV Primary Screen (AID 1347083; calls by dose curve; tested in HEK293 reporter line; note: nearly all actives have a fitted effect of over 80% in size; note: potency is the fitted concentration of half-maximal effect)
[3] = Cytotoxicity counterscreen for inhibitors of SARS-CoV-2 cell entry (AID 1645845); note: nearly all actives have a fitted effect of over 50% in size
In short: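 Counterscreen run in the same HEK293-ACE2 line as the pseudotyped-particle entry assay, without particles. Viability after 48 h at 37 C was read as ATP luminescence, scaled between cell-containing and cell-free wells.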

[4] = Primary qHTS for Huh7 cytotoxicity: counterscreen for inhibitors of MERS-S pseudotyped particle cell entry (AID 1479147); conditions: outcome: dose series up to 57.1 µM unless noted
[5] = Primary qHTS for inhibitors of MERS-S pseudo-typed particle cell entry (AID 1479149); note: nearly all actives have a fitted effect of over 60% in size
[6] = Primary qHTS for Vero E6 cytotoxicity: counterscreen for inhibitors of SARS-S pseudo-typed particle cell entry (AID 1479150); conditions: outcome: dose series up to 57.1 µM unless noted
[7] = Primary qHTS to identify inhibitors of SARS-CoV-2 cell entry (AID 1645846); conditions: activity change, negative = inhibition: at 57.1 µM (top of the series) unless noted; note: nearly all actives have a fitted effect of over 45% in size; note: potency is the fitted concentration of half-maximal effect
In short: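 Entry measured by luciferase signal 48 h after adding SARS-CoV-2-S pseudotyped MLV particles to HEK293-ACE2 cells preincubated 1 h with compounds. Normalisation: bald particles and spike particles.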

[8] = qHTS profiling of the MIPE4 collection as inhibitors of Plasmodium falciparum (3D7) proliferation (AID 743344; call rule not given here); conditions: P. falciparum 3D7 in erythrocytes, SYBR Green DNA fluorescence, 72 h; at 28.5 µM (top of the series) unless noted
In short: (§1)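 Parasite DNA was quantified by SYBR Green I fluorescence (ex 485, em 535 nm) after overnight lysis in saponin/Triton buffer at room temperature. Cultures at 0.3% parasitemia and 2.5% hematocrit were first exposed to compound for 72 h at 37 C; signals were normalised to artemisinin (0.29 uM) and vehicle wells.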

[9] = molecular target: Nucleoprotein (Lymphocytic choriomeningitis virus (strain Armstrong)) (UniProt P09992); assay: qHTS for Inhibitors of the Functional Ribonucleoprotein Complex (vRNP) of Lymphocytic Choriomeningitis Arenaviruses (LCMV): LCMV Primary Screen - GLuc reporter signal (AID 1347086); note: nearly all actives have a fitted effect of over 70% in size; note: potency is the fitted concentration of half-maximal effect
[10] = qHTS profiling of the MIPE4 collection as inhibitors of Plasmodium falciparum (DD2) proliferation (AID 743345; call rule not given here); conditions: P. falciparum Dd2 in erythrocytes, SYBR Green DNA, 72 h; at 28.5 µM (top of the series) unless noted
In short: as §1

[11] = VSVG counterscreen qHTS to identify inhibitors of SARS-CoV-2 cell entry (AID 1645847); note: potency is the fitted concentration of half-maximal effect; nearly all actives have a fitted effect of over 65% in size
In short: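 Luminescence read after 48 h infection at 37 C with VSV-G-pseudotyped MLV particles, following 1 h compound exposure of Expi293F cells stably expressing human ACE2; scaled between bald particle and VSV-G particle wells.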

[12] = molecular target: Alpha-galactosidase (Coffea arabica) (UniProt Q42656); assay: Counterscreen for Glucocerebrosidase Inhibitors: qHTS Assay for Coffee Bean alpha-Galactosidase at pH 4.5 (AID 957; active = well fitted curve in the direction sought with a large enough effect; an effect the other way counts as inactive or inconclusive)
In short: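 Fluorogenic read-out: 4-methylumbelliferone at Ex 365/Em 440 nm after NaOH/glycine stop (pH 10). Enzyme 2 nM, 4-MU-alpha-galactoside 80 uM, citrate buffer pH 4.5, 20 min RT; normalized to no-enzyme and enzyme controls.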

[13] = molecular target: Alpha-galactosidase (Coffea arabica) (UniProt Q42656); assay: Counterscreen for Glucocerebrosidase Inhibitors: qHTS Assay for Coffee Bean alpha-Galactosidase at pH 5.9 (AID 998; active = well fitted curve in the direction sought with a large enough effect; an effect the other way counts as inactive or inconclusive)
In short: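 Enzyme 2 nM + cpd (0.7 nM–77 uM titration) + 4-MU-alpha-Gal 80 uM, pH 5.9 citrate/Tween-20, RT 20 min, NaOH/glycine stop pH 10, fluor 365/440. Normalized to no-enzyme and full-activity controls; Hill-fit AC50.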

[14] = Validation screen for inhibitors of Lassa infection (AID 463096)
[15] = Inducers of the Endoplasmic Reticulum Stress Response (ERSR) in human glioma: Validation (AID 504836; active = well fitted curve in the direction sought with a large enough effect; an effect the other way counts as inactive or inconclusive)
In short: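 Stably transfected U87-MG glioma cells carrying a GRP78-based luciferase sensor; 16 h compound incubation. Luminescence end-point read 10 min after Bright-Glo addition at room temperature.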

Nucleoprotein (Lymphocytic choriomeningitis virus (strain Armstrong)), sequence (P09992 whole entry, looked up): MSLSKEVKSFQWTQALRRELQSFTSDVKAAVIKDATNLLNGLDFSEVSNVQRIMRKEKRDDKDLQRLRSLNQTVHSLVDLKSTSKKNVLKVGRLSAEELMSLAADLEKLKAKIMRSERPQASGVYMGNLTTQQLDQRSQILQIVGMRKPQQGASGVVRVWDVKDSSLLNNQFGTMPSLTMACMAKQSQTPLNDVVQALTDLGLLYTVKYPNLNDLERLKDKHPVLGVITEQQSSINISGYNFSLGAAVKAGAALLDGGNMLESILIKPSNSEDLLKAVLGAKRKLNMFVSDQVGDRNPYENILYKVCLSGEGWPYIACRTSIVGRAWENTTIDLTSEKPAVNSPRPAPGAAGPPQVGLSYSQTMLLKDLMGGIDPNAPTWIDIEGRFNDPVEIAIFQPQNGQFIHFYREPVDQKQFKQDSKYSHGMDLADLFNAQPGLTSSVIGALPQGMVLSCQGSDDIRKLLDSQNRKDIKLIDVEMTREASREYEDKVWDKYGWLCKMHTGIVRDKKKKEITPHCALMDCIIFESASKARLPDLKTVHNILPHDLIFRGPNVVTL
Alpha-galactosidase (Coffea arabica), sequence (Q42656 whole entry, looked up): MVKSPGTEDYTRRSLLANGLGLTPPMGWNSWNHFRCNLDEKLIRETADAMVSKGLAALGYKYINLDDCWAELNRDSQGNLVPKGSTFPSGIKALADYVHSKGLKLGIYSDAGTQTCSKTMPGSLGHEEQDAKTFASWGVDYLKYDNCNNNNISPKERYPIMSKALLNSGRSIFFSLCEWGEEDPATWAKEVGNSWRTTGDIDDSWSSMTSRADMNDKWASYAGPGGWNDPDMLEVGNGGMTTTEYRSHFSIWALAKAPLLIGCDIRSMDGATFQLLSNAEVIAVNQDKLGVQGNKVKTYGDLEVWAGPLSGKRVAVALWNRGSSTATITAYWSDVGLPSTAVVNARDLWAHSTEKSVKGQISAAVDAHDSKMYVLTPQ

With CCNc1cc(NC2CCC(O)CC2)nc(Nc2ccc3c(ccn3Cc3ccccc3)c2)n1 (configuration not stated) the Potency [1] was “inactive”, the Potency [2] was “inactive” and the Potency [3] was “inactive”.

In the case of C[S+](C)CCC(N)C(=O)O (configuration not stated), the Potency [1] is reported as “inactive”, the Potency [2] is reported as “inactive” and the outcome [4] is reported as “inactive”. For the same compound, the Potency [5] was “inactive”, the outcome [6] was “inactive” and the Potency [3] was “inactive”. For the same compound, the activity change, negative = inhibition [7] was -29.8%.

In the case of CC(C)C(C)C=CC(C)C1CCC2C3=CC=C4CC(O)CCC4(C)C3CCC21C (configuration not stated), the parasite growth, % of DMSO control [8] is reported as 96.2%, the Potency [1] is reported as 27.3 µM (active) and the Potency [2] is reported as 38.5 µM (active). For the same compound, the Potency [9] was 7.69 µM (active) and the Potency [7] was “inactive”.

For CC(C)=CC[C@@H](O)C1=CC(=O)c2c(O)ccc(O)c2C1=O, the Potency [1] was “inactive”, the Potency [2] was “inactive” and the Potency [9] was “inactive”. For the same compound, the Potency [3] was “inactive” and the Potency [7] was “inactive”.

For N[C@@]1(C(=O)O)CS(=O)(=O)[C@H]2[C@H](C(=O)O)[C@H]21, the Potency [1] was “inactive”, the Potency [2] was 19.3 µM (active) and the Potency [9] was “inactive”. For the same compound, the Potency [3] was “inactive” and the Potency [7] was “inactive”.

In the case of COc1cc2c(cc1-c1c(C)noc1C)ncc1[nH]c(=O)n([C@H](C)c3ccccn3)c12, the Potency [1] is reported as 13.7 µM (active), the Potency [2] is reported as 17.2 µM (active) and the Potency [9] is reported as 9.68 µM (active). For the same compound, the Potency [3] was “inactive” and the activity change, negative = inhibition [7] was -29%.

For CC(C)C[C@H](CC(=O)O)C(=O)N[C@@H](Cc1c[nH]c2ccccc12)C(=O)N[C@@H](C)c1ccccc1, the Potency [1] was “inactive”, the Potency [2] was “inactive” and the Potency [9] was “inactive”. For the same compound, the Potency [3] was “inactive” and the activity change, negative = inhibition [7] was -6.02%.

In the case of Cn1cc(C[C@@H](N)C(=O)O)c2ccccc21, the Potency [1] is reported as “inactive”, the Potency [2] is reported as “inactive” and the outcome [3] is reported as “inactive [at 11.3 µM]”.

With CC=C(C)C(=O)O[C@H]1C(C)=C[C@]23C(=O)[C@@H](C=C(CO)[C@@H](O)[C@]12O)[C@H]1[C@@H](C[C@H]3C)C1(C)C the parasite growth remaining, % of DMSO control (lower = more inhibition) [10] was 78.2%, the Potency [1] was “inactive” and the Potency [2] was 4.32 µM (active). The Potency [9] was “inactive”.

With O=C1NC(=O)C(c2cnc3ccccn23)=C1c1cn2c3c(cccc13)CN(C(=O)N1CCOCC1)CC2 the Potency [1] was “inactive”, the Potency [2] was 6.85 µM (active) and the Potency [9] was “inactive”. For the same compound, the Potency [3] was “inactive” and the Potency [11] was 215 nM (active).

For COc1cc(F)c(F)c(Nc2ccc(I)cc2F)c1NS(=O)(=O)C1(C[C@H](O)CO)CC1, the Potency [1] was “inactive”, the Potency [2] was “inactive” and the Potency [9] was “inactive”. The Potency [7] was 25.1 µM (active).

With O=c1[nH]c2cc(Cl)c(Cl)cc2[nH]c1=O the outcome [12] was “inactive”, the outcome [13] was “inactive” and the Potency [14] was “inactive”. For the same compound, the outcome [15] was “inactive”, the Potency [1] was “inactive” and the Potency [2] was “inactive”. For the same compound, the Potency [9] was “inactive”.

For COc1cc2c(cc1OC)CN(CCc1ccc(NC(=O)c3cc(OC)c(OC)cc3NC(=O)c3cnc4ccccc4c3)cc1)CC2, the Potency [1] was “inactive”, the Potency [2] was 19.3 µM (active) and the Potency [9] was “inactive”. For the same compound, the Potency [3] was “inactive”.

Reference: PubChem BioAssay (NCATS)
